Test results from PubChem BioAssay AID651899 (Broad Institute, 2012).
Results with a measured potency or affinity are listed apart. The source made the active and inactive calls. No rule for the calls is given here.

experiment: cytotoxicity in HEK293 cells, dose response, cytotoxicity control, cell-based, plate reader, cherry-pick (AID 651899); conditions: series mostly up to 26 µM;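 also: cells exposed to compound for 48 hours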

Row | Structure (SMILES) | outcome
1 | C=CCn1c(SCc2c(C(=O)OC)sc(N)c2C(=O)OC)nnc1-c1ccc(Cl)cc1 | inactive
2 | COc1ccc(NC(=O)c2ccc(-n3cncn3)c([N+](=O)[O-])c2)cc1OC | inactive
3 | COc1ccc(NC2c3ccccc3C(=O)N2c2cccnc2)cc1Cl (stereo unspecified) | inactive
4 | Cc1cc(NC(=O)CN(C)S(=O)(=O)c2cnc[nH]2)ccc1Br | inactive
5 | CC(=O)OCC(=O)[C@@]1(OC(C)=O)[C@@H](C)C[C@H]2[C@@H]3C[C@H](F)C4=CC(=O)C=C[C@]4(C)[C@@]3(F)[C@@H](O)C[C@@]21C | inactive
6 | O=C(Nc1ncc2c(n1)CC(c1ccccc1)CC2=O)c1ccco1 (stereo unspecified) | inactive
7 | CCC(Sc1nc2ccsc2c(=O)n1Cc1ccc(C(=O)O)cc1)C(=O)Nc1cccc(OC)c1 (stereo unspecified) | inactive
8 | O=C(Nc1ccc(N2CCOCC2)c(Cl)c1)c1cccnc1 | inactive
9 | COc1cc(/C=C/C(=O)Nc2cccnc2)cc(OC)c1OC | inactive
10 | Cc1cccc(C(=O)NC2CCN(CC(=O)Nc3ccccc3Cl)CC2)c1 | inactive
11 | COc1ccc(CCN(C)c2ccc(C(N)=O)cc2[N+](=O)[O-])cc1OC | inactive
12 | C[C@@H]1CN([C@@H](C)CO)C(=O)Cc2cc(NC(=O)Cn3cnnn3)ccc2O[C@H]1CN(C)Cc1ccc2c(c1)OCO2 | inactive
13 | COC(=O)C[C@@H]1CC[C@@H]2[C@H](COC[C@@H](O)CN2C(=O)Nc2cccc(F)c2)O1 | inactive
14 | CCC(CO)Oc1cc(NC(=O)c2cccc(F)c2)c2ncn(C(C)C)c2c1 (stereo unspecified) | inactive
15 | CC(=O)CSc1nnc(CSc2ncccn2)n1C1CCCCC1 | inactive
16 | CC1CCCN(c2ccc(C(=O)Nc3cccnc3)cc2[N+](=O)[O-])C1 (stereo unspecified) | inactive
17 | C[C@@H](C(=O)N1CCN(Cc2ccc3c(c2)OCO3)CC1)n1nnc2ccccc2c1=O | inactive
18 | CC1=CC2=NC(=O)/C(=C\c3cc(C)n(-c4ccccc4F)c3C)C(=N)N2O1 | inactive

Row | Structure (SMILES) | outcome
19 | COc1ccc(NC(=O)c2ccc(S(=O)(=O)N(C)C)cc2)cc1OC | inactive
20 | O=C(C1CCCN(S(=O)(=O)c2cccnc2)C1)N1CCn2c1nc1ccccc12 (stereo unspecified) | inactive
21 | Cc1nc2sc(C(c3ccc(Cl)cc3)N3CCN(c4ccccc4F)CC3)c(O)n2n1 (stereo unspecified) | inactive
22 | COc1cccc(NC(=O)CCC2CCN(C(=O)c3ccc(C(C)=O)s3)CC2)c1 | inactive
23 | CC(=O)Nc1ccc2nc(-c3cccnc3)[nH]c2c1 | inactive
24 | O=C(Nc1cccc(F)c1)C1CCCN(c2cnccn2)C1 (stereo unspecified) | inactive
25 | CC(=O)c1ccc(N2CCN(c3ncccn3)CC2)c([N+](=O)[O-])c1 | inactive
26 | CCC(=O)N1CC[C@@H]2[C@H]1c1cc(-c3cccc(F)c3)ccc1N(C)[C@H]2CO | inactive
27 | CO[C@H]1CN(C)C(=O)c2ccc(NC(C)=O)cc2OC[C@@H](C)N(C(=O)c2ccc(F)cc2)C[C@H]1C | inactive
28 | Cc1ccc(S(=O)(=O)N(C)C)cc1NC(=O)CSc1nncs1 | inactive
29 | CC(=O)c1ccc(C(=O)N2CCCC(CCC(=O)N(C)CCc3ccccn3)C2)s1 (stereo unspecified) | inactive
30 | CN(Cc1ccccc1)C(=O)CCS(=O)(=O)c1ccc2c(c1)NC(=O)CS2 | inactive
31 | CCN(CC)CCNC(=O)c1cn(CC)c2ccc(S(=O)(=O)N3CCc4ccccc4C3)cc2c1=O | inactive
32 | O=C(Nc1ccc(NS(=O)(=O)c2ccccc2)cc1)c1cccnc1 | inactive
33 | O=C(CSc1nc2c(c(=O)n1-c1ccccc1)SCC2)N1CCN(c2ccccc2)CC1 | inactive
34 | Cc1ccc(-c2nn(CCC(=O)Nc3cccnc3)c(=O)c3ccccc23)cc1 | inactive
35 | CCOCCCNC(=O)CSc1nc2nc(C)c(Cc3ccccc3)c(C)n2n1 | inactive
36 | CCOc1ccc(-n2c(SCC(N)=O)nc3c(c2=O)SCC3)cc1 | inactive
